Assay results reported in PubChem BioAssay (NCI).
Compounds without any hit were thinned out: in the full panel of roughly 79,000, 15% have a hit. Activity calls are given as the source filed them. No stated cut-off is given here; in the data, active means growth inhibition above about 70%; inactive means the rest.

Columns and labels:
[1] = NCI Yeast Anticancer Drug Screen. Data for the rad52 strain (AID 147);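 further: 0% = growth of vehicle-treated control cultures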; conditions: S. cerevisiae rad52 mutant growth inhibition, hits give high values
In short: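 DNA repair-defective yeast; compound exposure; growth scored against vehicle controls.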

[2] = NCI Yeast Anticancer Drug Screen. Data for the rad50EPP+ strain (AID 151);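 further: 0% = growth of vehicle-treated control cultures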; conditions: S. cerevisiae rad50 mutant strain, hits give high values
In short: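 rad50EPP+ yeast treated with test compounds. Readout: growth vs vehicle control.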

[3] = NCI Yeast Anticancer Drug Screen. Data for the mgt1 strain (AID 153); conditions: S. cerevisiae mgt1 mutant growth inhibition, hits give high values
In short: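 Growth inhibition relative to vehicle controls was scored for the mgt1 yeast strain after compound exposure.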

[4] = NCI Yeast Anticancer Drug Screen. Data for the rad50 strain (AID 155);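 further: 0% = growth of vehicle-only cultures of the same strain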; conditions: S. cerevisiae rad50 strain growth inhibition, hits give high values
In short: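 Genetically altered yeast (DNA repair pathway); compound treatment; growth inhibition vs vehicle ctrl.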

[5] = NCI Yeast Anticancer Drug Screen. Data for the mec2-1 strain (AID 157); conditions: S. cerevisiae mec2-1 strain, hits give high values
In short: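 Growth inhibition is read against vehicle-treated controls after compound exposure of the mec2-1 yeast strain, which is defective in DNA damage repair or cell cycle control.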

[6] = NCI Yeast Anticancer Drug Screen. Data for the rad14 strain (AID 159);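 further: 0% = growth of vehicle-treated control cultures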; conditions: S. cerevisiae rad14 strain growth inhibition, hits give high values
In short: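 Test compounds were applied to a repair-deficient yeast strain. Its growth was then compared with that of cultures given vehicle alone, and inhibition was expressed relative to those controls.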

[7] = NCI Yeast Anticancer Drug Screen. Data for the sgs1 mgt1 strain (AID 161);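 further: 0% = growth of cultures given vehicle only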; conditions: S. cerevisiae sgs1 mgt1 strain, hits give high values
In short: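 Yeast cells carrying a defined DNA-repair defect were exposed to test compounds. Growth inhibition was measured relative to vehicle-treated controls.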

[8] = NCI Yeast Anticancer Drug Screen. Data for the CLN2oe strain (AID 163);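 further: 0% = growth of vehicle-only control cultures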; conditions: S. cerevisiae CLN2oe strain, hits give high values
In short: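 Compound-treated yeast; growth vs vehicle ctrl = % inhibition. Genetically altered strain (cell-cycle control).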

[9] = NCI Yeast Anticancer Drug Screen. Data for the cln2 rad14 strain (AID 165);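 further: 0% = growth equal to vehicle treated cultures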; conditions: S. cerevisiae cln2 rad14 strain, hits give high values
In short: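 Growth inhibition, relative to vehicle-treated controls, is the read-out. The test organism is a yeast strain with defined genetic alterations, cln2 rad14.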

[10] = NCI Yeast Anticancer Drug Screen. Data for the bub3 strain (AID 167); conditions: S. cerevisiae bub3 mutant strain, hits give high values
In short: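 Yeast carrying a defined mutation is treated with each compound, and growth is compared with that of vehicle-exposed cells to give inhibition.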

[11] = NCI Yeast Anticancer Drug Screen. Data for the wt2 strain (AID 169);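 further: 0% = growth of vehicle-treated yeast cultures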; conditions: S. cerevisiae wt2 strain growth inhibition, hits give high values
In short: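 Compound exposure of yeast; growth compared with vehicle controls; inhibition reported.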

[12] = NCI Yeast Anticancer Drug Screen. Data for the mlh1 strain (AID 171);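 further: 0% = growth of vehicle-treated control cultures of the same strain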; conditions: S. cerevisiae mlh1 strain growth inhibition, hits give high values
In short: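 Compounds are applied to a genetically altered yeast strain, and its growth is compared with that of vehicle-treated cultures to give percent inhibition.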

[13] = NCI Yeast Anticancer Drug Screen. Data for the sgs1 strain (AID 173);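 further: 0% = growth of vehicle-only control cultures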; conditions: S. cerevisiae sgs1 mutant, hits give high values
In short: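 Compounds applied to genetically altered yeast; growth compared with vehicle-treated cultures to give % inhibition.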

[14] = NCI Yeast Anticancer Drug Screen. Data for the mlh1 rad18 strain (AID 175); conditions: S. cerevisiae mlh1 rad18 strain growth inhibition, hits give high values
In short: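 Cells of a genetically altered yeast strain, deficient in DNA damage repair, were treated with compound. Their growth was then compared with that of vehicle-treated cultures to give inhibition.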

[15] = NCI Yeast Anticancer Drug Screen. Data for the rad18 strain (AID 177); conditions: S. cerevisiae rad18 mutant growth inhibition, hits give high values
In short: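 Compounds are applied to a repair-deficient yeast strain, and growth is compared with that of vehicle-treated cultures to give percent inhibition.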

[16] = at 5.0 µM (retest, dose inferred, filed as 0.5)
[17] = at 50.0 µM (retest, dose inferred, filed as 5.0)

Measured: growth inhibition

CCNc1nnc(CSc2nc(-c3ccccc3)c(-c3ccccc3)[nH]2)s1
active: [1]; at 33.0 µM 86% | [1]; at 100.0 µM 80% | [3]; at 33.0 µM 87% | [3]; at 100.0 µM 73% | [4]; at 33.0 µM 77% | [4]; [17] 94% | [4]; at 50.0 µM 79.3% | [4]; at 100.0 µM 76% | [5]; at 33.0 µM 73% | [5]; [17] 93% | [5]; at 100.0 µM 77% | [7]; [17] 97% | [8]; at 33.0 µM 85% | [8]; at 100.0 µM 76% | [9]; [17] 97% | [9]; at 50.0 µM 75% | [10]; at 33.0 µM 87% | [10]; [17] 97% | [10]; at 50.0 µM 85.2% | [10]; at 100.0 µM 82% | [11]; at 33.0 µM 92% | [11]; at 100.0 µM 83% | [12]; at 33.0 µM 81% | [13]; at 33.0 µM 71% | [13]; at 100.0 µM 80% | [14]; [17] 93% | [14]; at 50.0 µM 86.3% | [15]; at 33.0 µM 89% | [15]; at 100.0 µM 79%
inactive: [1]; at 1.2 µM -6% | [1]; at 3.7 µM 14% | [1]; at 11.0 µM -1% | [2]; at 1.2 µM 9% | [2]; at 3.7 µM 13% | [2]; at 11.0 µM 12% | [2]; at 33.0 µM 4% | [2]; at 100.0 µM 5% | [3]; at 1.2 µM -9% | [3]; at 3.7 µM -11% | [3]; at 11.0 µM -18% | [4]; at 1.2 µM -3% | [4]; at 3.7 µM -15% | [4]; [16] 7% | [4]; at 11.0 µM -13% | [5]; at 1.2 µM 8% | [5]; at 3.7 µM 0% | [5]; [16] -8% | [5]; at 11.0 µM -8% | [5]; at 50.0 µM 66% | [6]; at 1.2 µM -10% | [6]; at 3.7 µM -4% | [6]; at 11.0 µM -51% | [6]; at 33.0 µM 58% | [6]; at 100.0 µM 55% | [7]; [16] 7% | [7]; at 50.0 µM 64.8% | [8]; at 1.2 µM 5% | [8]; at 3.7 µM -7% | [8]; at 11.0 µM 5% | [9]; [16] 4% | [10]; at 1.2 µM -10% | [10]; at 3.7 µM -29% | [10]; [16] 36% | [10]; at 11.0 µM -23% | [11]; at 1.2 µM -3% | [11]; at 3.7 µM -9% | [11]; at 11.0 µM -37% | [12]; at 1.2 µM 3% | [12]; at 3.7 µM 5% | [12]; at 11.0 µM 0% | [12]; at 100.0 µM 66% | [13]; at 1.2 µM 23% | [13]; at 3.7 µM 18% | [13]; at 11.0 µM 18% | [14]; [16] -1% | [15]; at 1.2 µM 12% | [15]; at 3.7 µM 16% | [15]; at 11.0 µM 13%

O=C(CCCN1CCC(O)(c2ccc(Cl)cc2)CC1)c1ccc(F)cc1
inactive: [1]; at 1.2 µM 13% | [1]; at 3.7 µM 6% | [1]; at 11.0 µM 27% | [1]; at 33.0 µM 31% | [1]; at 100.0 µM 38% | [2]; at 1.2 µM -3% | [2]; at 3.7 µM -4% | [2]; at 11.0 µM -6% | [2]; at 33.0 µM -6% | [2]; at 100.0 µM 0% | [3]; at 1.2 µM 17% | [3]; at 3.7 µM 30% | [3]; at 11.0 µM 40% | [3]; at 33.0 µM 58% | [3]; at 100.0 µM 65% | [4]; at 1.2 µM 24% | [4]; at 3.7 µM -8% | [4]; [16] 58% | [4]; at 11.0 µM 69% | [4]; at 33.0 µM 64% | [4]; at 100.0 µM 69% | [5]; at 1.2 µM 19% | [5]; at 3.7 µM 19% | [5]; [16] 33% | [5]; at 11.0 µM 29% | [5]; at 33.0 µM 36% | [5]; at 100.0 µM 41% | [6]; at 1.2 µM 50% | [6]; at 3.7 µM 69% | [7]; [16] 60% | [8]; at 1.2 µM 27% | [8]; at 3.7 µM 31% | [8]; at 11.0 µM 37% | [8]; at 33.0 µM 44% | [8]; at 100.0 µM 49% | [9]; [16] 43% | [10]; at 1.2 µM 38% | [10]; at 3.7 µM 41% | [10]; [16] 48% | [10]; at 11.0 µM 39% | [10]; at 33.0 µM 51% | [10]; at 50.0 µM 66.2% | [10]; at 100.0 µM 59% | [11]; at 1.2 µM 0% | [11]; at 3.7 µM 21% | [11]; at 11.0 µM 18% | [11]; at 33.0 µM 24% | [11]; at 100.0 µM 24% | [12]; at 1.2 µM 11% | [12]; at 3.7 µM 16% | [12]; at 11.0 µM 27% | [12]; at 33.0 µM 34% | [12]; at 100.0 µM 44% | [13]; at 1.2 µM 15% | [13]; at 3.7 µM 23% | [13]; at 11.0 µM 46% | [13]; at 33.0 µM 43% | [13]; at 100.0 µM 52% | [14]; [16] 35% | [14]; at 50.0 µM 66% | [15]; at 1.2 µM 37% | [15]; at 3.7 µM 37% | [15]; at 11.0 µM 44% | [15]; at 33.0 µM 58% | [15]; at 100.0 µM 64%
active: [4]; [17] 99% | [4]; at 50.0 µM 82.8% | [5]; [17] 100% | [5]; at 50.0 µM 77.7% | [6]; at 11.0 µM 78% | [6]; at 33.0 µM 83% | [6]; at 100.0 µM 86% | [7]; [17] 100% | [7]; at 50.0 µM 91.4% | [9]; [17] 99% | [9]; at 50.0 µM 70.8% | [10]; [17] 99% | [14]; [17] 99%
